This note sets out measurements from PubChem BioAssay.

Structures are written as SMILES. Where “and” joins values, the source holds several entries; their conditions need not be identical. Identical values can stand only once. A number with no mark means an inactive call. For some of these results: Measured potencies and affinities stand elsewhere. Calls of active or inactive are those of the source. Unless noted, the rule behind the calls is not given here.

Assay [1] can be described thus: antimalarial activity against Dd2 strain (AID 2302;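 active = growth inhibition above 50% at the single 2 µM test dose, taken to imply half-maximal potency below 2 µM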;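 note: 0% = DMSO untreated growth and 100% = chloroquine plus artemisinin killed control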). To be noted: P. falciparum Dd2 in RBCs, LDH growth readout, 72 h; at 2 µM; stronger effect = higher value.
The nature of assay [2]: human hepatoma cell viability loss – ATP luminescence, cytotoxicity control for P. falciparum antimalarial project, primary screen (AID 2303;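 active = inhibition above 50%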;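 note: 0% = DMSO wells and 100% = digitonin-killed cells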). The following applies: HepG2 viability, 24-48 h, at 10 µM, stronger effect = higher value.
Assay [3] concerns the target L-lactate dehydrogenase (Plasmodium falciparum (isolate CDC / Honduras)) (UniProt Q27743). Briefly: PfLDH activity inhibition – cell lysate, 3D7 strain, counter-screen for P. falciparum growth inhibition project (AID 2304).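 Note: 0% = vehicle and 100% = reference inhibitor.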 To be noted: P. falciparum 3D7 crude extract, LDH APAD/NBT absorbance; at 2 µM; stronger effect = higher value.
Assay [4] can be described thus: inhibition of 3D7 malaria parasite growth – strain 3D7 (AID 2306).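 Note: 0% = DMSO wells and 100% = chloroquine plus artemisinin control wells.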 To be noted: P. falciparum 3D7 erythrocytic growth, LDH absorbance, 72 h; at 2 µM; stronger effect = higher value.
Assay [5] concerns the target Calcium-dependent protein kinase 1 (Plasmodium falciparum (isolate 3D7)) (UniProt P62344). Briefly: PfCDPK1 kinase inhibitors, biochemical, TCAMS library (AID 1159585; cut-off not given, nearly all actives have IC50 up to about 0.98 µM;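 note: inhibitors leave more ATP so luminescence rises with inhibition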). The following applies: recombinant PfCDPK1, Kinase-Glo ATP depletion luminescence.
Assay [6] addresses Plasmodium falciparum protein kinase 6 (PK6, PF3D7_1337100) (UniProt Q8IDW1). Briefly: PfPK6 kinase inhibitors, biochemical, TCAMS library (AID 1159586). The following applies: recombinant PfPK6, Kinase-Glo ATP depletion luminescence. (In Kinase-Glo more light means more ATP remaining.)
Assay [7] has as its target Protein kinase 7 (PK7), Plasmodium falciparum 3D7 (PF3D7_0213400) (UniProt Q7YTF7). Briefly: inhibition of Plasmodium PK7 catalytic activity – biochemical, TCAMS antimalarial set, Kinase-Glo luminescence (AID 1159587). The following applies: recombinant PfPK7, Kinase-Glo ATP depletion luminescence.
Assay [8] deals with Calcium-dependent protein kinase 4 (Plasmodium falciparum (isolate 3D7)) (UniProt Q8IBS5). Put plainly: PfCDPK4 kinase inhibitors, biochemical, TCAMS library (AID 1159588; cut-off not given, nearly all actives have IC50 up to about 0.91 µM). The following applies: recombinant PfCDPK4, Kinase-Glo ATP depletion luminescence.
Calcium-dependent protein kinase 4 (Plasmodium falciparum (isolate 3D7)), sequence (Q8IBS5 whole entry, looked up): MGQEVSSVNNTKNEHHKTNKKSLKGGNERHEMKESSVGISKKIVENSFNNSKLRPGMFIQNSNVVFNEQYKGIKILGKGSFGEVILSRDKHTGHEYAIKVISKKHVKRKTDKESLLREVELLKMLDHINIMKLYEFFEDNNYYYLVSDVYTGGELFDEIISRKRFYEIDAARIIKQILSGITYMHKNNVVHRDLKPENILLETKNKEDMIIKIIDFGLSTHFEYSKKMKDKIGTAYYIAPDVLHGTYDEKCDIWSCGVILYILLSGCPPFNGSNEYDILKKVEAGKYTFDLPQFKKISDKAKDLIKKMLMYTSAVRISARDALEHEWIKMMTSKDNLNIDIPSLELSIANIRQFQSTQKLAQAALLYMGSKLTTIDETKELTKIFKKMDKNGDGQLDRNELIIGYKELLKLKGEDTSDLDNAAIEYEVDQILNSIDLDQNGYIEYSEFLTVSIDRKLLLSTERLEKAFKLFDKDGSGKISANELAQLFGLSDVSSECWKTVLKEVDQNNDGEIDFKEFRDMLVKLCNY

Plasmodium falciparum protein kinase 6 (PK6, PF3D7_1337100), sequence (Q8IDW1 1-305): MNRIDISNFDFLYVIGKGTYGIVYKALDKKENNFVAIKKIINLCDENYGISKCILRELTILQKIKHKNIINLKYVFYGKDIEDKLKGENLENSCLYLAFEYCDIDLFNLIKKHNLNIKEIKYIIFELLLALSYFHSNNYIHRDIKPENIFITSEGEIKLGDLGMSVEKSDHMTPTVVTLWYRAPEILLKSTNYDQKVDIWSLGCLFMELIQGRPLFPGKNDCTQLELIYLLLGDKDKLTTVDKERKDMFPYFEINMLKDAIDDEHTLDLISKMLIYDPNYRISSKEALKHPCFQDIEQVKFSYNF
L-lactate dehydrogenase (Plasmodium falciparum (isolate CDC / Honduras)), sequence (Q27743 whole entry, looked up): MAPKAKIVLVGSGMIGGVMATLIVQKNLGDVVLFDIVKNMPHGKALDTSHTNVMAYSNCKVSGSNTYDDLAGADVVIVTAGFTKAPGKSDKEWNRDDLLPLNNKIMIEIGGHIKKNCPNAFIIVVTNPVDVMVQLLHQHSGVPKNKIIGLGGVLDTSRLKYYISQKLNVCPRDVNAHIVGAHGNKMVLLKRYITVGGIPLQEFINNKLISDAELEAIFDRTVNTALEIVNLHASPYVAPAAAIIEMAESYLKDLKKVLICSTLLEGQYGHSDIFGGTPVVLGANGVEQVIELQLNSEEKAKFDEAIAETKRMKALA
Protein kinase 7 (PK7), Plasmodium falciparum 3D7 (PF3D7_0213400), sequence (Q7YTF7 1-343): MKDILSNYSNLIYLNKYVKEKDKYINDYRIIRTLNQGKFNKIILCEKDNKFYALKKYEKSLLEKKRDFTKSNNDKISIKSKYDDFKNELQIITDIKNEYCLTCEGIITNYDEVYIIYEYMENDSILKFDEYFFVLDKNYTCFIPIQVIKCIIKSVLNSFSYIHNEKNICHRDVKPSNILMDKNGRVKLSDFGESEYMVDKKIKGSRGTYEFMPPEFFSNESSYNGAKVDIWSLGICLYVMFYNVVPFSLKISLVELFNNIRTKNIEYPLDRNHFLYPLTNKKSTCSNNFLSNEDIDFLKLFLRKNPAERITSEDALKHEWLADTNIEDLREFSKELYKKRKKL
Calcium-dependent protein kinase 1 (Plasmodium falciparum (isolate 3D7)), sequence (P62344 whole entry, looked up): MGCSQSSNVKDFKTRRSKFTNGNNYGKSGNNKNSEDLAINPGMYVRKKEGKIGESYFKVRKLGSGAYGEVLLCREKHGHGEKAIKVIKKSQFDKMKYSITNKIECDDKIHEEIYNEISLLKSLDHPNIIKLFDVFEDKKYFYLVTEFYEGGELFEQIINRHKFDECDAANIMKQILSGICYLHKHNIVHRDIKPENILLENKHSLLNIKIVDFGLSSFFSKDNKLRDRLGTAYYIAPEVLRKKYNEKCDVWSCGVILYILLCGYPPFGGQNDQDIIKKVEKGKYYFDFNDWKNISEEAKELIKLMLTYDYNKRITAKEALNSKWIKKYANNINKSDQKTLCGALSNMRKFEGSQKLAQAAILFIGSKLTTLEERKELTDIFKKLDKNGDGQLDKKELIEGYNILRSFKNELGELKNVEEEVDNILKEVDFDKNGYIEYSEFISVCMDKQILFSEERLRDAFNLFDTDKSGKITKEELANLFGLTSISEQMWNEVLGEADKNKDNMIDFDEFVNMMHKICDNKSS

Regarding `O=C(/C=C/c1ccc(Cl)c(Cl)c1)NCCCCCN1CCCN(C(=O)Nc2cccc(F)c2)CC1`, the growth inhibition is 4% in assay [1] and 97% (active) in assay [4]. Also, the inhibition was 20% in assay [2] and -3% in assay [3]. Further, the result in assay [5], in assay [6], in assay [7] and in assay [8] was inactive.
In the case of `OC(CNc1ccnc(Nc2cccc(Cl)c2)n1)c1cccc(C(F)(F)F)c1` (stereo not given), the results for the growth inhibition in assay [1] and in assay [4] were 98% (active) and 101% (active), respectively. Further, the inhibition was 11% in assay [2] and 4% in assay [3]. For the same molecule, the outcome in assay [5], in assay [6], in assay [7] and in assay [8] was inactive.
With `COc1cc(C(F)(F)F)c2cc(CNCCCNc3nc4ccccc4[nH]3)[nH]c2c1`, the growth inhibition in assay [1] was 0%; in assay [4] it was 101% (active). Besides, the inhibition was 60% (active) in assay [2] and -6% in assay [3]. The outcome in assay [5], in assay [6], in assay [7] and in assay [8] was inactive.
Take `O=C(NCC1CCN(Cc2ccc(F)cc2)C1)c1cc(-c2cccc(C(F)(F)F)c2)cs1` (stereo not given): the growth inhibition is 18% in assay [1] and 93% (active) in assay [4]. The inhibition was 38% in assay [2] and -2% in assay [3]. Further, the result in assay [5], in assay [6], in assay [7] and in assay [8] was inactive.
Take `COc1ccc(NC(=O)C2c3ccccc3C(=O)N(CC(C)C)C2c2cccs2)cc1OC` (stereo not given): the figures for the growth inhibition in assay [1] and in assay [4] were 98% (active) and 100% (active), respectively. The results for the inhibition in assay [2] and in assay [3] were 6% and 3%, respectively. For the same molecule, the outcome in assay [5], in assay [6], in assay [7] and in assay [8] was inactive.
As to `Cc1[nH]c2cccc(F)c2c(=O)c1Cc1ccc(Cl)cc1` (tested in a mixture with another compound), the growth inhibition was 94% (active) and 92% (active) in assay [1]; 94% (active) and 93% (active) in assay [4]. Also, the inhibition in assay [2] is 7% and 6%; in assay [3] it was 5%. Besides, the outcome in assay [5], in assay [6], in assay [7] and in assay [8] was inactive.
On to `CC(C)(C)OC(=O)N(Cc1cc(-n2nnnc2C(F)(F)F)ccc1O)[C@H]1CCCN(C(=O)OC(C)(C)C)[C@H]1c1ccccc1`, for which the figures for the growth inhibition in assay [1] and in assay [4] were 66% (active) and 98% (active), respectively. The inhibition in assay [2] is 14%; in assay [3], -5%. Besides, the outcome in assay [5], in assay [6], in assay [7] and in assay [8] was inactive.
For `O=S(=O)(NCCN1CCCC1)c1cccc(-c2ccccc2CNC2Cc3ccccc3C2)c1`, the growth inhibition is 76% (active) in assay [1] and 99% (active) in assay [4]. Moreover, the inhibition is 35% in assay [2] and -3% in assay [3]. Moreover, the outcome in assay [5], in assay [6], in assay [7] and in assay [8] was inactive.
Regarding `COc1ccc(CNCc2ccc(F)cc2)cc1-c1ccc(OC)c(S(=O)(=O)NCCN2CCCC2)c1`, the growth inhibition was 88% (active) in assay [1] and 101% (active) in assay [4]. Besides, the inhibition was 24% in assay [2] and 5% in assay [3]. Besides, the result in assay [5], in assay [6], in assay [7] and in assay [8] was inactive.
In the case of `COc1ccc(CNCc2ccccc2)cc1-c1ccc(S(=O)(=O)NCCN2CCCC2)cc1`, the figures for the growth inhibition in assay [1] and in assay [4] were 39% and 96% (active), respectively. Also, the inhibition was 38% in assay [2] and -1% in assay [3]. In addition, the result in assay [5], in assay [6], in assay [7] and in assay [8] was inactive.
As for `O=C(NC1CC1)c1ccc(Cn2c(SCc3cccc(Cl)c3)nc3ccccc3c2=O)cc1`, the figures for the growth inhibition in assay [1] and in assay [4] were 70% (active) and 90% (active), respectively. For the same molecule, the values for the inhibition in assay [2] and in assay [3] were 2% and 1%, respectively. In addition, the outcome in assay [5], in assay [6], in assay [7] and in assay [8] was inactive.
As for `O=C(Nc1cccc(-c2cccc(-c3nc4ccccc4[nH]3)c2)c1)N[C@@H]1C[C@H]1c1ccccc1`, the growth inhibition is 22% and 27% in assay [1]; 87% (active) and 90% (active) in assay [4]. Further, the inhibition in assay [2] is 40% and 8%; in assay [3] it was 2% and 1%. Moreover, the result in assay [5], in assay [6], in assay [7] and in assay [8] was inactive.
`Clc1ccc2c(NCCNc3ccnc4cc(Cl)ccc34)ccnc2c1`: the growth inhibition in assay [1] was 96% (active); in assay [4] it was 101% (active). Also, the inhibition was 6% in assay [2] and -6% in assay [3]. Besides, the result in assay [5], in assay [6], in assay [7] and in assay [8] was inactive.
`CCCc1cc(Cc2cnc(N)nc2N)cc(CCC)c1OC`: the growth inhibition in assay [1] was 1%; in assay [4], 92% (active). The inhibition in assay [2] was 18%; in assay [3], 1%. In addition, the result in assay [5], in assay [6], in assay [7] and in assay [8] was inactive.
As for `Cc1nc(-c2ccc(-c3ccc(NC(=O)c4coc5ccc(N6C[C@@H](C)N[C@@H](C)C6)cc45)cc3)c(C)c2)no1`, the results for the growth inhibition in assay [1] and in assay [4] were 88% (active) and 101% (active), respectively. Moreover, the inhibition in assay [2] and in assay [3] was 1% in each case. Besides, the outcome in assay [5], in assay [6], in assay [7] and in assay [8] was inactive.
On to `CC1(C)N=C(N)N=C(N)N1c1ccc2ccccc2c1`, for which the growth inhibition in assay [1] is -1%; in assay [4], 95% (active). For the same molecule, the inhibition is 48% in assay [2] and -2% in assay [3]. Also, the outcome in assay [5], in assay [6], in assay [7] and in assay [8] was inactive.
On to `Cc1cccc2[nH]c(-c3cccc(-c4cccc(CNCCCN5CCCC5=O)c4)c3)nc12`, for which the growth inhibition in assay [1] was 76% (active); in assay [4], 100% (active). Besides, the figures for the inhibition in assay [2] and in assay [3] were 9% and 2%, respectively. Moreover, the result in assay [5], in assay [6], in assay [7] and in assay [8] was inactive.
For the molecule `CCCC(C)Nc1nc(C)cc(N[C@@H](CC(C)C)C(=O)NCCOc2ccccc2)n1` (stereo not given in full), the values for the growth inhibition in assay [1] and in assay [4] were 28% and 93% (active), respectively. Further, the values for the inhibition in assay [2] and in assay [3] were 15% and 1%, respectively. In addition, the outcome in assay [5], in assay [6], in assay [7] and in assay [8] was inactive.
In the case of `CC1(C)N=C(N)N=C(N)N1OCCCCOc1ccccc1`, the growth inhibition in assay [1] and in assay [4] was 95% (active) each time. Besides, the inhibition was 60% (active) in assay [2] and -1% in assay [3]. Moreover, the outcome in assay [5], in assay [6], in assay [7] and in assay [8] was inactive.
`O=C(NCCCCN1CC[C@@H]2c3cccc(O)c3CC[C@H]21)c1ccc(-c2ccccc2)cc1`: the growth inhibition in assay [1] is 50% (active); in assay [4], 81% (active). The inhibition in assay [2] was 23%; in assay [3], 2%. In addition, the result in assay [5], in assay [6], in assay [7] and in assay [8] was inactive.

In general, inhibition refers to the relative decrease from the control value, in per cent.
